# This is a sample that favours compounds with a hit; in the whole collection about 3% have one here.
# S16 viability = cytotoxicity in S16 Pmp22-F2sN Schwann cells. S16 Pmp22-F2sN Schwann cells viability, CellTiter-Glo, 24 h. Potency, µM (top dose mostly 57.5 µM), most hits filed as cytotoxic. actives 0.48% (n = 43,000). AID 1508642; also: nearly all actives have a fitted effect of over 65% in size
#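 S16 Pmp22-F2sN Schwann cells (500-1,000/well) in phenol-red-free DMEM with 10% FBS received 23 nL compound by pin tool for 24 h at 37 °C. Viability was then read as CellTiter-Glo luminescence after 15 min at room temperature.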
# PMP22 txn = PMP22 gene transcription modulation; S16 Pmp22-F2sN Schwann cells (luciferase reporters placed in the Pmp22 gene), FLuc/NLuc coincidence luminescence, 24 h; Potency, µM (titrated, usually from 57.5 µM), hits mostly inhibitors; actives 2% (n = 43,000); active = clear falling dose curves in both reporters; inconclusive = both reporters move, but less clearly or upward; inactive = either reporter flat; the % is the NLuc reporter signal
#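 Transcriptional readout in edited S16(c9) cells: two luciferases reported from the Pmp22 locus, measured in turn after 24 h compound incubation.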
# pS6 MEF inh = inhibitors of mTORC1 signaling in Tsc2-/- p53-/- MEF cells. Potency, µM (highest dose often 38.3 µM), hits mostly inhibitors. AID 493208. Tsc2-/- p53-/- MEF, phospho-rpS6 immunofluorescence/PI, 24 h. actives 0.78% (n = 44,000); also: nearly all actives have a fitted effect of over 50% in size
#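 Plate MEFs (Tsc2-/-, p53-/-, empty vector) in DMEM/10% FBS; after 24 h add compound, incubate 24 h at 37 degree Celsius; fix in PFA/TX-100, block, stain phospho-rpS6 and 10 uM PI; scan at 488 nm; report % positive cells.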
# p53null 32C tox = selectivity test: cytotoxicity in p53 null cells, permissive temperature; H1299-neo p53 null cells, ATP luminescence, 24 h, 32C; actives 0.62% (n = 55,000); Potency, µM (highest dose often 46.1 µM), hits mostly cytotoxic; also: nearly all actives have a fitted effect of over 55% in size
#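 H1299-neo (p53 null) cells, 600/well, treated 24 h at 32C with compound up to 46 uM; ATPlite luminescence viability, normalized to DMSO and 100 uM tamoxifen; AC50 by Hill fit.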
# OvCa metastasis = ovarian cancer metastasis inhibition, 3D TME model; SKOV3ip1-GFP adhesion/invasion on 3D omental model, fluorescence; actives 0.1% (n = 46,000); Potency, µM (series often up to 45.8 µM), actives largely listed as inhibitors; AID 1963576; also: nearly all actives have a fitted effect of over 65% in size
#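 A 3D layer of primary human omental fibroblasts, mesothelial cells, fibronectin and collagen I, grown 48 hr, received SKOV3ip1-GFP cells in serum-free medium plus compounds at 0.36-46 umol/L. After 2 hr RT and 16 hr 37 C, fixed adherent GFP cells were counted; normalized to DMSO and tomatine.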
# p53null 39C kill = selectivity test: cytotoxicity in p53 null cells, nonpermissive temperature | Potency, µM (highest dose often 46.1 µM), hits mostly cytotoxic | actives 0.97% (n = 55,000) | AID 904 | H1299 p53-null (neo) cells, 39C, ATPlite viability, 24 h; also: nearly all actives have a fitted effect of over 50% in size
#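 H1299 lung cancer cells, p53-null (H1299-neo) or expressing p53 A138V (H1299-p53A138V), were plated overnight at 37C, then exposed to compounds at up to 46 uM for 24 hr at 39C. Viability was read by ATP-based luminescence.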
# Hits are given with their value; 0 = inactive; ? = inconclusive; - = no result given. Unless noted, calls follow the shape of the dose curve; as a rule, active = well fitted curve in the direction sought with a large enough effect; inconclusive = small, poorly fitted or top-dose-only effect, or another doubt; inactive = no such curve, though single readings can be large; an effect the other way counts as inactive or inconclusive.
SMILES,S16 viability,PMP22 txn,pS6 MEF inh,p53null 32C tox,OvCa metastasis,p53null 39C kill
CON=C(C(=O)N[C@@H]1C(=O)N2C(C(=O)O)=C(CSC(=O)c3ccco3)CS[C@H]12)c1csc(N)n1,-,-,-,-,0,-
COc1cccc(C(=O)CC2(O)C(=O)N(Cc3ccccc3)c3ccccc32)c1 (centres undefined),?,?,15µM,0,0,0
Cc1cccc(N2CCN(CCNC(=O)Nc3ccc(Cl)cc3)CC2)c1C,?,?,18µM,?,?,?
CN1CCN(C(CNC(=O)C(=O)Nc2cccc(Cl)c2)c2ccc3c(c2)OCO3)CC1 (centres undefined),?,?,16.5µM,0,?,0
Cc1ccc(NC(=O)c2c(C)oc3ccc(O)c(CN(C)Cc4ccccc4)c23)c(C)c1,0,?,15µM,0,?,0
CCOc1c(Br)cc(C2CC(=O)Nc3cc4c(cc32)OCO4)cc1OC (centres undefined),?,?,15µM,0,0,?
Cc1ccccc1Nc1c(-c2ccc(N3CCOCC3)cc2)nc2ccc(Br)cn12,0,0,0,?,0,10µM
CCOc1ccc(-c2oc3cc(Cl)ccc3c(=O)c2O)cc1OC,0,?,?,?,0,16µM
COc1cc(-c2nc3ccc(C)cn3c2Nc2ccc(Cl)cc2)ccc1O,0,?,0,0,0,20µM
Cc1ccc(OC(=O)c2cc(-c3ccc4c(c3)OCCO4)on2)cc1C,?,0,0,?,0,25.1µM
O=C(CCC1CCCC1)Nc1ccc(OCC(=O)N2CCOCC2)cc1,-,-,-,14µM,-,?
Cc1nn2c(-c3ccccc3)cc(-c3ccccc3)nc2c1-c1ccc(Cl)cc1,0,0,0,0,0,0
COc1cc(C(=O)NC(c2ccccc2Cl)c2cc(Cl)c3cccnc3c2O)cc(OC)c1OC (centres undefined),?,4.4µM,0,?,0,0
CCNC(=O)c1ccc2c(c1)nc1n2CCCCC1,0,0,0,?,0,?
CCn1c(=O)cc(OCC(=O)N2CCN(c3ccc(C)cc3)C(C)C2)c2ccccc21 (centres undefined),0,?,0,0,0,25µM
CCN(c1ccccc1)S(=O)(=O)c1nnc(NC(=O)c2cccs2)s1,0,0,0,1.26µM,0,1µM
O=C(O)C[C@H](O)C[C@H](O)C=Cc1c(C2CC2)nc2ccccc2c1-c1ccc(F)cc1,-,-,-,-,0,-
O=S(=O)(Nc1cccc(-c2ccc(N3CCCCC3)nn2)c1)c1ccc(F)cc1F,0,0,0,?,0,?
CC(C)COc1ccc(C(=O)Nc2nnc(S(=O)(=O)N(C)Cc3ccco3)s2)cc1,0,0,0,?,0,10µM
COc1ccccc1Nc1nn2c(=O)c3ccc(C(=O)NC(C)c4ccccc4)cc3nc2s1 (centres undefined),0,0,0,0,0,0
Cc1cccc(-n2ncc3c(N4CCCC(C)C4)ncnc32)c1 (centres undefined),0,?,0,3.16µM,0,2µM
NC(=O)c1ccc(I)c([N+](=O)[O-])c1,-,-,-,-,0,-
Cc1ccc(NS(=O)(=O)c2cc(-c3cc(C)no3)ccc2C)c(Cl)c1,0,?,0,0,0,?
Cc1ccc2[nH]cc(C(c3ccccc3)c3ccc(C)s3)c2c1 (centres undefined),0,?,?,11µM,?,16µM
CCS(=O)(=O)c1ncc(Cl)c(C(=O)N(Cc2ccccc2)c2ccc(OC)cc2)n1,4.5µM,2.2µM,2.6µM,?,?,?
SMILES,S16 viability,PMP22 txn,pS6 MEF inh,p53null 32C tox,OvCa metastasis,p53null 39C kill
Cn1cnc(=N)c2[nH]cnc21,-,-,-,-,0,-
Cc1ccc(C2=Nc3ccc(Cl)cc3OC2)cc1,-,-,-,-,0,-
CCCCNC(=O)C1CCN(Cc2nc(-c3ccc(OC)c(OC)c3)oc2C)CC1,0,0,0,0,0,0
Cc1ccc(OCC(O)Cn2c(=N)n(CCN3CCCCC3)c3ccccc32)cc1 (centres undefined),?,?,-,0,8.9µM,13µM
COC(=O)c1c(-c2ccc(Cl)cc2)noc1N1CCN(c2ccc(OC)cc2)CC1,?,6µM,0,0,0,?
COc1ccc(OC)c(NC(=O)c2noc3c2CCCC3)c1,0,0,0,0,0,0
Clc1ccc2ncc(-c3cccc(NC4CNC4)n3)n2c1,-,-,-,-,0,-
CC(C)CCNC(=O)c1cccc(Nc2nc3ccccc3n3nnnc23)c1,20µM,9.5µM,?,0,?,?
Cc1cccc(C)c1NC(=O)Cn1c(=O)n(Cc2ccc(C(=O)NCc3ccco3)cc2)c(=O)c2sccc21,0,?,?,?,0,?
CCS(=O)(=O)c1ncc(Cl)c(C(=O)NCc2ccc(OC)cc2)n1,2.8µM,6.5µM,3.7µM,?,?,0
N#Cc1ccc(OC(=O)c2cc(-c3ccc4c(c3)OCCO4)on2)cc1,0,0,0,?,0,?
CN1CCC(COc2cnc(-c3cccc(Cn4nc(-c5cccc(C#N)c5)ccc4=O)c3)nc2)CC1,-,-,-,-,0,-
CC1(C)CC(=O)c2c(C(F)(F)F)nn(-c3ccc(C(N)=O)c(NC4CCC(O)CC4)c3)c2C1 (centres undefined),-,-,-,-,0,-
CC1(C)C(N(O)C(=O)Nc2ccc(Cl)cc2)N(c2ccc(Cl)cc2)C(=O)N1CC(=O)NN=CC=Cc1ccc([N+](=O)[O-])o1 (centres undefined),-,-,-,-,0,-
COc1ccc(Cn2c(C(=O)O)c(CNCc3ccc(SC)cc3)c3ccc(OC)cc32)cc1,?,?,16µM,0,0,?
Cc1cc(S(=O)(=O)NCC(c2ccco2)S(=O)(=O)c2ccccc2)ccc1F (centres undefined),?,0,0,0,0,0
CC(C)(C)C(=O)Nc1ccc(Cl)c(-c2nc3ccccc3[nH]2)c1,0,0,0,0,0,0
O=C(Cn1cnc2onc(-c3ccc(Cl)cc3)c2c1=O)Nc1ccc(F)cc1,0,?,0,0,0,0
Cc1ccc(Cl)cc1Nc1nn2c(=O)c3ccc(C(=O)NC(C)c4ccccc4)cc3nc2s1 (centres undefined),?,7.6µM,0,0,0,0
COc1ccc(NC(=O)CCc2c(C)nn(-c3ccc(N4CCCCC4)nn3)c2C)cc1Cl,-,-,0,10µM,0,?
COc1ccc(/C=C(\C#N)c2nc(-c3cc4c(ccc5ccccc54)oc3=O)cs2)cc1O,?,8.9µM,0,0,0,0
OC[C@H]1O[C@@H](Oc2cc(O)cc(C=Cc3ccc(O)cc3)c2)[C@H](O)[C@@H](O)[C@H]1O,-,-,-,-,0,-
N#Cc1c(C2CCNCC2)cc(-c2c(O)cccc2OCC2CC2)nc1N,-,-,-,-,0,-
Cc1ccc(Nc2nc(Nc3ccc(C)c(C)c3)nc(N3CCOCC3)n2)cc1C,?,0,1µM,0,0,0
Cc1ccc(CNC(=O)c2c[nH]n3c(=O)c(Cc4ccc(Cl)cc4)c(C)nc23)cc1,0,0,0,?,0,?
COc1ccc(-c2cc3c(C)nc(N)nc3n(C3CCC(OCCO)CC3)c2=O)cn1 (centres undefined),-,-,-,-,0,-
O=C(C=Cc1ccc(/C=C/C(=O)Nc2ccc(C3=NCCN3)cc2)cc1)Nc1ccc(C2=NCCN2)cc1,-,-,-,-,0,-

# Screening data deposited in PubChem BioAssay by National Center for Advancing Translational Sciences (NCATS).
